Source: PubChem BioAssay
Several values for one entry are separate records, joined by “and”; a condition that tells them apart may be missing. Equal entries are not always repeated. Activity calls are given as the source filed them.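 The calls were made as follows, unless noted: active = inhibition at or above 50% relative to wild type and mutant plate controls; inactive = inhibition below 50%.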

Key:
[1] = inhibitors of TNFa-induced NFkB p65 translocation, primary screen, imaging, HUVEC, MLSMR starter and 10KST1 sets (AID 438;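 active = inhibition above 20% together with a positive visual image hit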;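 also: compound added about 3h40 before a 20 min TNFalpha stimulation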;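 as to inhibition: signal is the nuclear over cytoplasmic p65 intensity ratio per well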); conditions: HUVEC TNFa-induced p65 nuclear translocation; cell count: measured here: nuclei count (cytotoxicity indicator), at 2.08 µM; inhibition: at 2 µM, stronger effect = higher value, 0% TNFa-plus-vehicle, 100% no-TNFa wells
[2] = reduction of polyQ htt aggregates in cells – imaging, exon1htt(103Q)mCFP cells, high-content imaging, primary screen (AID 483;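 active = visual image review flags a hit and inhibition of aggregation exceeds 20%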;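 also: compound exposure lasted 3 days before fixation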;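 as to nuclei count: percent of the per-plate median nuclei count of sample wells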); conditions: exon1htt(103Q)mCFP cell line, aggregate imaging, at 2 µM; inhibition of aggregation: stronger effect = higher value; nuclei count: measured here: cell count, toxicity
[3] = endothelial E-selectin expression blockers – imaging, HUVEC, immunofluorescence, MLSMR starter and 10KST1 sets, primary screen (AID 487;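 active = visually confirmed hit in the image check and inhibition above 20%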;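 as to inhibition: signal is fraction of cell area covered by stained E-selectin grains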;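 as to nuclei count: 100% = median nuclei count of all wells on the same plate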); conditions: HUVEC TNFalpha-induced E-selectin immunofluorescence imaging, at 2 µM; inhibition: stronger effect = higher value; nuclei count: measured here: cell number, toxicity
[4] = Primary imaging screen for DUSP6 inhibitors that restore phospho-Erk in transfected HeLa cells, chemical complementation (AID 609;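 active = compounds giving at least 50% inhibition in the cell-based MKP-3 phosphatase rescue imaging test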;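 as to inhibition: phospho-Erk level distribution per well compared with pooled transfected vehicle control wells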); conditions: HeLa MKP-3 transfected, phospho-Erk imaging KS statistic, at 10 µM, cells stimulated with TPA for 15 min
[5] = molecular target: Dual specificity protein phosphatase 6 (Homo sapiens) (UniProt Q16828); test: as above; conditions: HeLa MKP-3 transfected, phospho-Erk imaging KS statistic; at 10 µM; stronger effect = higher value; cells stimulated with TPA for 15 min
Chain of Dual specificity protein phosphatase 6 (Homo sapiens) (Q16828 whole entry, looked up): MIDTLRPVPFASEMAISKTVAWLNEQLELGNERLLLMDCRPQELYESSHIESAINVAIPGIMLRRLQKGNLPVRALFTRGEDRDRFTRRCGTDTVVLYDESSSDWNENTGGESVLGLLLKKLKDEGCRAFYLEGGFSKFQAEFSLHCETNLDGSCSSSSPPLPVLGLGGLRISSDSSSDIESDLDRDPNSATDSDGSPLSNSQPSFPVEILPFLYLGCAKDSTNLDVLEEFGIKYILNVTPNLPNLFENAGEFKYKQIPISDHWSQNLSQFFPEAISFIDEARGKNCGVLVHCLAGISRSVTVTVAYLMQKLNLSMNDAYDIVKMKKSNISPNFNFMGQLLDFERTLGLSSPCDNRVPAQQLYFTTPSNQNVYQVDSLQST

[6] = molecular target: Voltage-gated potassium channel subunit beta-2 (Rattus norvegicus) (UniProt P62483); test: inhibitors of rat Kvbeta2 reductase activity – biochemical, NADPH fluorescence, primary screen (AID 622;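 active = fluorescence slope higher than the sample average by over 3 SD, cut at about -0.22 in these data, passing the limit was not always enough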;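 also: slope of raw intensity against log time taken from 70 to 1610 s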); conditions: recombinant KvBeta, 4-cyanobenzaldehyde reduction, at 10 µM, stronger effect = higher value
Chain of Voltage-gated potassium channel subunit beta-2 (Rattus norvegicus) (P62483 whole entry, looked up): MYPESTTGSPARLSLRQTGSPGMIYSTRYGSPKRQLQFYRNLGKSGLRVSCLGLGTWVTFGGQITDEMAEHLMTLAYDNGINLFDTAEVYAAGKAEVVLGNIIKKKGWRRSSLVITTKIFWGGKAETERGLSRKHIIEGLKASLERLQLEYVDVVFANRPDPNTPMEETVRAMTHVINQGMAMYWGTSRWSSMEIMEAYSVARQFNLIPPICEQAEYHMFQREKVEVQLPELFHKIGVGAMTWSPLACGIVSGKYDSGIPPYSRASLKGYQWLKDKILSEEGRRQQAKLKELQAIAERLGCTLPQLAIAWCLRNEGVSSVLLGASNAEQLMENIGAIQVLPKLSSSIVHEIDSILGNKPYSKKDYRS

[7] = molecular target: Voltage-gated potassium channel subunit beta-2 (Rattus norvegicus) (UniProt P62483); test: enhancers of rat Kvbeta2 NADPH turnover – biochemical, NADPH fluorescence, primary screen (AID 623;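 active = NADPH fluorescence slope more negative than the mean of all samples by about 3 SD, 99.7% confidence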;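 also: fluorescence intensity change per second fitted from 20 to 320 s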); conditions: Recombinant KvBeta, NADPH fluorescence decrease slope, 10 min; at 10 µM; stronger effect = lower value
[8] = molecular target: Muscarinic acetylcholine receptor M4 (Homo sapiens) (UniProt P08173); test: M4-linked GIRK flux change, two-sided – cell-based, HEK293 M4/GIRK, thallium flux, BTC-AM, M4 allosteric agonist project, primary screen (AID 625;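 active = fluorescence slope after compound addition differing from the mean of all tested samples at 99.7% confidence, mostly higher but some lower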;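 also: thallium influx through GIRK channels coupled to M4 in HEK293 cells with BTC-AM dye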); conditions: at 10 µM, actives lie on both sides
Chain of Muscarinic acetylcholine receptor M4 (Homo sapiens) (P08173 whole entry, looked up): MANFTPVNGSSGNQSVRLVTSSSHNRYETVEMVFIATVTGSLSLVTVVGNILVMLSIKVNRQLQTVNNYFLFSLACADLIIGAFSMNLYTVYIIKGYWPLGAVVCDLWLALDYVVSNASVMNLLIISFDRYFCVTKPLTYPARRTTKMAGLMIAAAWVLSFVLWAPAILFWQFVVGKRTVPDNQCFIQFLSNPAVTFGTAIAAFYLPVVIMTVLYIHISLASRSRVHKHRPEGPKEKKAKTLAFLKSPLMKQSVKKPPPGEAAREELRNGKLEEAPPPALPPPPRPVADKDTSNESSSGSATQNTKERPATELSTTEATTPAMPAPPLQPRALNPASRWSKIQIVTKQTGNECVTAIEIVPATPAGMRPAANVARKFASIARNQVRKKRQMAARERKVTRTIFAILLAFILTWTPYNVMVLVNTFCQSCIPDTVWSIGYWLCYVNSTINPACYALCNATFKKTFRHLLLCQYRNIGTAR

[9] = inhibitors of larval lipid processing in zebrafish, primary screen, whole organism, PED6 fluorescence, gall bladder and intestine (AID 686;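 active = a full or partial loss of lipid-probe fluorescence in the fish gall bladder, intestine or both, judged by eye; inactive = no fluorescence loss, or compound toxic to the fish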;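 also: larvae 5 to 7 days old with five fish per well; signal comes from phospholipase A2 cleavage of quenched PED6 carried via bile; overnight exposure to compound and PED6 before scoring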); conditions: Zebrafish larvae PED6 lipid processing, fluorescence scoring; screened at 20 µM (by protocol)
[10] = loss of swimming-algae plug formation – whole organism, Chlamydomonas reinhardtii, WT vs cilia-less mutant, absorbance, 96-well, primary screen (AID 463189); conditions: Chlamydomonas reinhardtii gravitaxis, OD600 absorbance, 2 days; at 10 µM; stronger effect = higher value;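 also: 0% = wild type cc124 cells in DMSO and 100% = ciliumless bld1 mutant cells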
[11] = blockers of RIG-like receptor reporter activation – cell-based, Sendai virus stimulus, luciferase, 10K MLSCN set, TLR/RLR signaling modifier project, primary screen (AID 602276;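 active = inhibition at or above 50% at 10 µM; inactive = inhibition below 50%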;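 also: firefly luciferase from ISG56 promoter only with Renilla not read in this screen; 0% = Sendai virus plus DMSO and 100% = medium plus DMSO without virus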); conditions: HEK293 RL24 IRF3 luciferase reporter, at 10 µM, stronger effect = higher value
[12] = TLR3 IRF3 reporter activation blockers – cell-based, poly I:C stimulus, luciferase, 10K MLSCN set, primary screen (AID 602277;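 active = inhibition of the reporter signal at or above 50%; inactive = inhibition below 50%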); conditions: HEK293-TLR3 RL24 IRF3 luciferase reporter, at 10 µM, stronger effect = higher value
[13] = molecular target: Alpha-2C adrenergic receptor (Homo sapiens) (UniProt P18825); test: compounds altering alpha2C-coupled GIRK flux – cell-based, HEK293 alpha2C/GIRK1/2, thallium flux, primary screen (AID 624;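 active = fluorescence slope after compound addition differing from the mean of all screened samples at 99.7% confidence, in either direction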;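 also: slope of fluorescence ratio to pre-addition baseline per second over 15 to 24 s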); conditions: thallium flux BTC fluorescence, at 10 µM, actives lie on both sides
Chain of Alpha-2C adrenergic receptor (Homo sapiens) (P18825 whole entry, looked up): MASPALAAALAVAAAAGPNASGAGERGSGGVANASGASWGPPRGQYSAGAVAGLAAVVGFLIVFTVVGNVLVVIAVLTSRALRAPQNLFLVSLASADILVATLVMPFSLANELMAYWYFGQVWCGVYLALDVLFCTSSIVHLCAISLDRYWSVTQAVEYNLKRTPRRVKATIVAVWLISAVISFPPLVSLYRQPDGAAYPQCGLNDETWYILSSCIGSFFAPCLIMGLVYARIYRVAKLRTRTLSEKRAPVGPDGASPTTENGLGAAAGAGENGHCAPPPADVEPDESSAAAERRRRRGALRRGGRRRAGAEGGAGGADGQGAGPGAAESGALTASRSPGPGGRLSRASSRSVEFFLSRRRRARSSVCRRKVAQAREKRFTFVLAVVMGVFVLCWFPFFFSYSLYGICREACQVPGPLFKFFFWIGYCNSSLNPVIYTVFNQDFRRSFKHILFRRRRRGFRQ

[14] = measured here: cell density z-score
[15] = measured here: nuclear c-Myc green intensity z-score
[16] = measured here: nuclear pErk red intensity z-score, stronger effect = higher value

| SMILES | cell count [1] | inhibition [1] | inhibition of aggregation [2] | nuclei count [2] [%] | inhibition [3] | nuclei count [3] [%] | z-score [4, 14] | z-score [4, 15] | z-score [4, 16] | inhibition [5] | fluorescence slope [6] | NADPH fluorescence slope [7] | fluorescence slope [8] | outcome [9] | inhibition [10] | inhibition [11] | inhibition [12] | slope [13] |
| --- | --- | --- | --- | --- | --- | --- | --- | --- | --- | --- | --- | --- | --- | --- | --- | --- | --- | --- |
| Clc1ccc(-n2ncc3c(NCCCn4ccnc4)ncnc32)cc1 | 618 | -10.7% (inactive) | -16.9% (inactive) | 105 | -41.4% (inactive) | 129 | -0.368 | 0.856 | 1.02 | 1.42% (inactive) | -0.386 (inactive) | -5.7e-05 (inactive) | 0.00622 (inactive) | inactive | -3.19% (inactive) | -0.733% (inactive) | -33.8% (inactive) |  |
| Cn1c(Cl)cnc1C1CC(=O)c2cc(Cl)ccc2O1 (stereo not drawn) | 637 | -11.8% (inactive) |  | 0.8 | -161% (inactive) | 112 | -0.672 | -0.603 | -2.4 | 15.9% (inactive) | -0.562 (inactive) | -8.8e-06 (inactive) |  | inactive | -12.2% (inactive) | 16.5% (inactive) | 35% (inactive) | 0.00554 (inactive) |
| O=C(NCCN1CCCCC1)c1ccc(=O)oc1 | 586 | -3% (inactive) | -8.2% (inactive) | 90.9 | -0.3% (inactive) | 130 | 0.13 | 0.819 | -0.401 | 4.37% (inactive) | -0.482 (inactive) | -5.1e-05 (inactive) | 0.00918 (inactive) | inactive | -5.06% (inactive) | 3.93% (inactive) | 3.77% (inactive) |  |
| CC(C)NCC(O)COc1cccc2[nH]ccc12 (stereo not drawn) | 631 | -11.5% (inactive) |  |  | -58% (inactive) | 126 | 0.107 | -0.142 | 0.346 | 3.45% (inactive) | -0.46 (inactive) | -4.4e-05 (inactive) |  | inactive | -3.19% (inactive) and 0.043% (inactive) | -0.334% (inactive) | 29.8% (inactive) | 0.00514 (inactive) |
| Nc1ccc(S(=O)(=O)Nc2ncccn2)cc1 | 603 | -1.5% (inactive) | -4.1% (inactive) | 87.5 | -68.8% (inactive) | 130 | 1.12 | -1.89 | 1.02 | 5.79% (inactive) | -0.5 (inactive) | -6.3e-05 (inactive) |  | inactive | -12.2% (inactive) | 15.1% (inactive) |  | 0.00507 (inactive) |
| Cc1cc(N2C(=O)C(=O)/C(=C(/O)c3ccccc3)C2c2cccc(Br)c2)no1 (stereo not drawn) | 298 | -10.2% (inactive) |  |  | -43.8% (inactive) | 93.2 | 0.294 | -0.11 | 0.565 | 1.6e-07% (inactive) | -0.473 (inactive) | -3.5e-05 (inactive) |  |  | -10.3% (inactive) |  |  | 0.00638 (inactive) |
| COc1ccccc1-c1cc(-c2cc(Cl)ccc2O)n[nH]1 | 259 | -13% (inactive) |  |  | -9.5% (inactive) | 129 | 1.7 | -0.531 | -0.306 | 7.01% (inactive) | -0.453 (inactive) | -1.7e-05 (inactive) |  |  | -19.8% (inactive) |  |  | 0.0086 (inactive) |
| CN1CCN(Cc2c(O)ccc3c(-c4ccccc4)cc(=O)oc23)CC1 | 362 | 6% (inactive) |  |  | -97.7% (inactive) | 124 | 0.437 | -1.09 | 0.493 | 1.48% (inactive) | -0.269 (inactive) | -2.1e-05 (inactive) |  |  | 8.71% (inactive) |  |  | 0.00684 (inactive) |
| Cc1ccc2cc(CN(C(=O)c3ccco3)c3ccccc3)c(=O)[nH]c2c1 | 312 | -4.2% (inactive) |  |  | -134% (inactive) | 163 | 1.52 | -0.685 | -0.563 | 19.3% (inactive) | -0.412 (inactive) | -4.7e-05 (inactive) |  |  | 33.7% (inactive) |  |  | 0.0072 (inactive) |
| COc1cccc(-c2nc(NC(C)(C)C)c3ccccc3n2)c1O | 394 | 0% (inactive) |  |  | -39.6% (inactive) | 141 | 0.222 | 0.227 | 0.927 | -1.75% (inactive) | -0.422 (inactive) | -0.000132 (inactive) |  |  | 34.2% (inactive) |  |  | 0.00293 (inactive) |
| CC(C)Cn1nc(NC(=O)C(C)(C)C)c2cc3ccccc3nc21 | 366 | 1.4% (inactive) |  |  | -86.4% (inactive) | 160 | -0.914 | -0.417 | 1.07 | -5.26% (inactive) | -0.371 (inactive) | -0.000242 (inactive) |  |  | -27.1% (inactive) |  |  | 0.00396 (inactive) |
| CC[N+](C)(C)Cc1ccccc1Br | 649 | -4.5% (inactive) |  |  | -101% (inactive) | 123 | -1.09 | -0.375 | 0.336 | 11.3% (inactive) | -0.502 (inactive) | 1.7e-05 (inactive) |  | inactive | 3.29% (inactive) and 10.5% (inactive) | 19.3% (inactive) | 30.2% (inactive) | 0.00416 (inactive) |
